Shown are actives, neighbours in structure and some others; about 10% of the full set was active somewhere.
HPGD block – inhibitors of human 15-hydroxyprostaglandin dehydrogenase (HPGD); purified HPGD, NADH fluorescence kinetic, PGE2 substrate; Potency, µM, actives largely listed as inhibitors; 150,000 compounds, 4.3% hits; P15428
Target sequence (P15428 whole entry, looked up): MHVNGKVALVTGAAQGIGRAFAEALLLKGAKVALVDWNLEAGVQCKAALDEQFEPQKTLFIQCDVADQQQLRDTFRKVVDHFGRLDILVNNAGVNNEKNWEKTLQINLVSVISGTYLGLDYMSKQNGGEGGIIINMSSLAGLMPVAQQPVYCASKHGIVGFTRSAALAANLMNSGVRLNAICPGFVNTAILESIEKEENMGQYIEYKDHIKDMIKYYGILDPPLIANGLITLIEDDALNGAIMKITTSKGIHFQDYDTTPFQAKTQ
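NADH formation kinetics: reaction with 30 uM PGE2 and 1 mM NAD+ (final), 20 nM enzyme, Tris-HCl pH 8 with Tween 20, after 15 min compound preincubation at room temperature. Fluorescence change, last versus first of five reads.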
ALDH1A1 inh – inhibitors of human aldehyde dehydrogenase 1A1; 220,000 compounds, 7.3% hits; P00352; Potency, µM (highest dose often 75.3 µM), hits mostly inhibitors; Purified ALDH1A1, NADH fluorescence, propionaldehyde substrate; AID 1030
Lamin A splicing – LMNA splicing modulation | HeLa LMNA splicing GFP/RFP minigene ratio, 48 h | Potency, µM (doses to about 46.1 µM), hits mostly inhibitors | 200,000 compounds, 0.01% hits | AID 1487; active means well fitted inhibition curve with a large enough effect in the signal ratio, with a control signal flat, not every such curve was filed as active; inconclusive means small, poorly fitted or top-dose-only effect, or effect the other way, or a change in a side signal; the % refers to the signal ratio
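S3 HeLa stable clones carrying a lamin A-EGFP splicing minigene plus DsRed2 were seeded at 600 cells/well in Opti-MEM with 2% FBS, pin-dosed and incubated 48 h at 37°C. Acumen cytometry (488 nm) gave the GFP/RFP total-intensity ratio.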
KinaseGlo FLuc – counter-screen: inhibitors of Kinase-Glo firefly luciferase | Kinase-Glo luciferase, ATP luminescence, 8 min | Potency, µM (top dose mostly 38.3 µM), hits mostly inhibitors | 200,000 compounds, 0.28% hits | AID 1379; active means well fitted inhibition curve with a large enough effect; inconclusive means small, poorly fitted or top-dose-only effect; further: nearly all actives have a fitted effect of over 60% in size
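Kinase-Glo luciferase light output from ATP and luciferin was measured with 10 uM ATP, within the enzyme's linear range. Buffer: 50 mM imidazole pH 7.2, 50 mM KCl, 7 mM MgCl2, 0.01% Tween 20, 0.05% BSA; luminescence read after 8 min at ambient temperature.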
PNC inhibitor – inhibitors of perinucleolar compartment assembly; activity change (PNC), negative = inhibition, % at 10 µM; 140,000 compounds, 3.1% hits; PC3M PTB-GFP, PNC prevalence imaging, 16 h; hits give low values; AID 2417;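 active means readout at or below -70, meaning at least 70% loss of cells showing the perinucleolar compartment, a nuclear body marking cancer cells; inconclusive means readout between -30 and a set limit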
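Read-out is percentage of cells bearing a perinucleolar compartment, from automated 20x imaging of fixed, Hoechst-stained PC3M PTB-GFP cells. Cells were seeded 4 h, then exposed 16 h to compound (23 nl of library stock) in duplicate plates.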
Hits are given with their value; [ ] = dose if it differs, or a comment. Unless noted, the call rests on the fitted dose curve; in most records, active means well fitted inhibition curve with a large enough effect (not every such curve was filed as active); inconclusive means small, poorly fitted or top-dose-only effect, or another doubt; inactive means no such curve, though single readings can be large or run the other way.

CC1CCN(S(=O)(=O)c2cc(C(=O)NCc3ccc(F)cc3)n(C)c2)CC1 was read as Lamin A splicing inactive.
Screening Cc1ccc(C)c(NC(=O)c2cc(S(=O)(=O)N3CCCc4ccccc43)ccc2F)c1 returned Lamin A splicing inactive.
N#Cc1cc2c(nc1SCC(=O)Nc1sc3c(c1C#N)CCC3)CCCCCC2 was read as HPGD block inactive, ALDH1A1 inh 16µM, Lamin A splicing inactive, KinaseGlo FLuc inactive and PNC inhibitor inconclusive.
`S=C(NCC1CCCO1)N1CCN(Cc2ccccc2)CC1` (centres undefined) gave ALDH1A1 inh 25µM and KinaseGlo FLuc inactive.
Screening O=C1NC(=O)[C@@H]2C3c4ccccc4C=CN3[C@H](C(=O)c3cccs3)[C@H]12 (some centres undefined) returned HPGD block inactive, ALDH1A1 inh 25.1µM, Lamin A splicing inactive, KinaseGlo FLuc inactive and PNC inhibitor inactive.
For N#CC1=C2N=C(N)c3ccccc3N2C2=C(C(=O)CCC2)C1c1ccc(Cl)cc1 (centres undefined) the results were HPGD block inactive, ALDH1A1 inh inactive, Lamin A splicing inactive, KinaseGlo FLuc inactive and PNC inhibitor inactive.
Screening CCN(Cc1ccccc1)C(=O)Cn1c(=O)cc(C)c2c(C)nn(-c3cccc(F)c3)c21 returned Lamin A splicing inactive.
Screening CC(=O)c1cccc2c(O)c(C3=Nc4ccccc4C3=O)[nH]c12 returned HPGD block 14.1µM, ALDH1A1 inh inconclusive, Lamin A splicing inconclusive, KinaseGlo FLuc inconclusive and PNC inhibitor inactive.
For CN1CCc2nc(NC(=O)c3cccc(OC(F)F)c3)sc2C1 the results were HPGD block inactive, ALDH1A1 inh inactive, Lamin A splicing inactive, KinaseGlo FLuc inactive and PNC inhibitor inactive.
For COc1cc(CN2CCc3nc(N4CCN(c5ccccn5)CC4)ncc3C2)cc(OC)c1OC the results were Lamin A splicing inactive.
O=C(Nc1ccccc1C(=O)N/N=C/c1ccco1)c1ccc(Cl)cc1 was read as HPGD block inactive, ALDH1A1 inh inactive, Lamin A splicing inactive, KinaseGlo FLuc 13µM and PNC inhibitor inactive.
For COc1ccc(OC)c(N(CC(=O)Nc2cccnc2)S(=O)(=O)c2ccccc2)c1 the results were HPGD block 7.9µM, ALDH1A1 inh inactive, Lamin A splicing inactive, KinaseGlo FLuc inactive and PNC inhibitor inactive.
For COc1ccc(-n2c(-c3ccc(C)cc3)n[nH]c2=S)cc1 the results were HPGD block inconclusive, ALDH1A1 inh inactive, Lamin A splicing inactive, KinaseGlo FLuc inactive and PNC inhibitor inactive.
For O=C1C(C=Nc2ccc(F)cc2)=C(O)c2ccccc21 the results were ALDH1A1 inh inactive, Lamin A splicing inactive and KinaseGlo FLuc inconclusive.
CN(C)c1cccc(C(=O)NCc2ccc(Cl)cc2)c1 was read as ALDH1A1 inh inactive and KinaseGlo FLuc inactive.
For CCCn1c2ccccc2c2cnn(CC(=O)Nc3cc(C)c(Cl)cc3OC)c(=O)c21 the results were Lamin A splicing inactive.
For COCCN1CN(S(=O)(=O)c2ccc(Cl)cc2)c2nc3ccccc3nc21 the results were HPGD block inactive, ALDH1A1 inh 24µM, Lamin A splicing inactive, KinaseGlo FLuc inactive and PNC inhibitor inconclusive.
`Cc1ccc(/C=C/C(=O)N2CCCC(C(N)=O)C2)o1` (centres undefined) gave ALDH1A1 inh 14µM.
Screening CC(=O)c1sc2nc(C)cc(C)c2c1N returned HPGD block inconclusive, ALDH1A1 inh inconclusive, Lamin A splicing inactive, KinaseGlo FLuc inactive and PNC inhibitor inactive.
`CCCCC(=O)NCc1ccc(Cl)cc1` gave HPGD block 14.1µM, ALDH1A1 inh inactive, Lamin A splicing inactive, KinaseGlo FLuc inactive and PNC inhibitor inactive.
For CCN1C(=O)CSc2ccc(C(=O)OC)cc21 the results were HPGD block inactive, ALDH1A1 inh inactive, Lamin A splicing inactive, KinaseGlo FLuc inactive and PNC inhibitor inactive.
`COC(=O)C(C)n1cnc2c(nnn2Cc2ccc(Cl)cc2)c1=O` (centres undefined) gave HPGD block 28µM, ALDH1A1 inh inactive, Lamin A splicing inactive, KinaseGlo FLuc inactive and PNC inhibitor inactive.
O=C(CCN1CCCCCC1)c1ccccc1 was read as HPGD block inactive, ALDH1A1 inh 6.3µM, Lamin A splicing inactive, KinaseGlo FLuc inactive and PNC inhibitor inconclusive.
For CC(C)C(=O)Nc1ccc(C(=O)NNC(=O)CCc2ccccc2)cc1 the results were HPGD block inactive, ALDH1A1 inh inactive, Lamin A splicing inactive, KinaseGlo FLuc inactive and PNC inhibitor inactive.
For CCOc1ccc(C(=S)N2CCCC2)cc1OC the results were HPGD block inactive, ALDH1A1 inh inactive, Lamin A splicing inactive, KinaseGlo FLuc inactive and PNC inhibitor inactive.
`O=C(NC(=S)N1CCN(c2ccc(Cl)cc2[N+](=O)[O-])CC1)c1ccco1` gave HPGD block inconclusive, ALDH1A1 inh inactive, Lamin A splicing inconclusive, KinaseGlo FLuc inactive and PNC inhibitor -81.
Screening CCOc1ccc(CNS(=O)(=O)c2c(C(=O)N3CCCCCC3)c(C)n(C)c2C)cc1OC returned Lamin A splicing inactive.
`CC(C)CO/N=C1/C[C@@H](O)[C@@H](O)[C@@H]2[C@@H]3C(=O)N(C[C@@H]4CCCO4)C(=O)[C@H]3CC[C@H]12` gave ALDH1A1 inh inactive[13.5 µM].
Screening CCN(CC)C(=O)c1ccc2c(=O)n(CCOC)c(=S)[nH]c2c1 returned HPGD block 14µM, ALDH1A1 inh 11µM, Lamin A splicing inactive, KinaseGlo FLuc inactive and PNC inhibitor inactive.
Screening COC(=O)C1CCCCN1C(=O)CCc1nnc(CCc2c[nH]c3ccccc23)o1 (centres undefined) returned ALDH1A1 inh 22µM, Lamin A splicing inconclusive and KinaseGlo FLuc inactive.
`CCOC(=O)C1C(=O)CC(C)(O)C(C(=O)OCC)C1c1ccc(F)cc1` (centres undefined) gave HPGD block inactive, ALDH1A1 inh inactive, Lamin A splicing inactive, KinaseGlo FLuc inactive and PNC inhibitor inactive.
Screening Cc1ccc(NCc2nnc(SCC(=O)NCc3ccco3)n2CC2CCCO2)c(C)c1 (centres undefined) returned HPGD block inactive, ALDH1A1 inh inactive, Lamin A splicing inactive, KinaseGlo FLuc inactive and PNC inhibitor inactive.
COCCn1nnnc1CN(CCc1ccccc1)Cc1cc2ccc(C)cc2[nH]c1=O was read as HPGD block inactive, ALDH1A1 inh 4.5µM, Lamin A splicing inactive, KinaseGlo FLuc inactive and PNC inhibitor inconclusive.
`CCOC(=O)/C(C#N)=C/c1cc(C)n(-c2ccccc2)c1C` gave HPGD block inactive, ALDH1A1 inh 11µM, Lamin A splicing inactive, KinaseGlo FLuc inactive and PNC inhibitor inactive.
`CCOC(=O)c1c(C)[nH]c(C)c1S(=O)(=O)N1CCC(C(=O)N2CCN(c3cccc(C)c3)C(C)C2)CC1` (centres undefined) gave Lamin A splicing inactive.

From PubChem
